Bioassay records deposited in PubChem by several laboratories.
Most compounds without a hit are left out; they make up all but 4.2% or so of the library.
NALP1 yeast inh: NALP1 inflammasome inhibitors in reconstituted yeast, colorimetric, S. cerevisiae, triplicate retest | S. cerevisiae NALP1/ASC/caspase-1 growth, X-gal OD620, 72 h | inhibition, % at 10 µM | hit rate 0.61% among 280,000; in the data active = inhibition mostly above about 24%, no sharp cut-off; inactive = mostly below about 32%
tim23-1 inh: growth inhibitors of tim23-1 mutant yeast, primary screen, luminescence, uHTS | S. cerevisiae tim23-1 growth, BacTiter-Glo luminescence, 24 h | inhibition, % at 20 µM | hit rate 1.3% among 330,000;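 active = growth inhibition of the mutant yeast at or above 50%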;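 also: temperature-sensitive mutant grown at 25 °C; plate controls were DMSO-treated mutant yeast for no effect and medium wells lacking yeast for full effect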
tim10-1 inh: growth inhibitors of tim10-1 mutant yeast, primary screen, luminescence, uHTS. inhibition, % at 20 µM. S. cerevisiae tim10-1 ts strain growth, BacTiter-Glo, 24 h. hit rate 2.2% among 330,000. AID 463190, 2010;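 active = inhibition of at least 40%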;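 also: mutant grown at 25 °C; 0% = DMSO wells with yeast and 100% = wells holding no yeast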
V-ATPase pHluor: regulators of yeast V-ATPase proton pumping, primary screen, pHLuorin cytosolic pH fluorescence; hit rate 0.37% among 350,000; response, % at 10 µM; S. cerevisiae; in the data active = response mostly above about 7.3%, no sharp cut-off; inactive = mostly below about 5.4%; also: actives read high
TIM10 inh: growth inhibitors of isogenic TIM10 control yeast, primary screen, counter-screen for tim10-1 yeast inhibitor project, luminescence, uHTS. S. cerevisiae TIM10 strain growth, BacTiter-Glo luminescence, 24 h. inhibition, % at 10 µM. hit rate 1.4% among 330,000. AID 463195, 2010;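 active = inhibition of 40% or more at the single tested concentration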;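 also: wild-type TIM10 isogenic control strain grown at permissive 25 °C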
NLRP3 yeast inh: NALP3 inflammasome inhibitors in reconstituted yeast, primary screen, luminescence, uHTS; hit rate 0.39% among 330,000; Yeast reconstituted NLRP3/ASC/caspase-1, beta-gal luminescence, 24 h; AID 2825, 2010; inhibition, % at 10 µM;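 active = inhibition of 50% or more; inactive = inhibition below 50%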;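 also: plate controls were induced DMSO wells for no effect and uninduced yeast grown without galactose for full effect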
V-ATPase pH SP: yeast V-ATPase proton pumping modulators, confirmation, S. cerevisiae, pH-sensitive GFP, second cherry-pick; S. cerevisiae pHLuorin cytosolic pH, V-ATPase proton transport; hit rate 2% among 980; shares compounds with V-ATPase pHluor; response, % at 10 µM; in the data active = response above about 24%;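 also: plate controls were vehicle wells for no effect and positive control wells for full effect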
An asterisk follows results filed as active; . = no result shown.

SMILES	NALP1 yeast inh	tim23-1 inh	tim10-1 inh	V-ATPase pHluor	TIM10 inh	NLRP3 yeast inh	V-ATPase pH SP
CC(=O)Cn1ncc(N2CCCCC2)c(Cl)c1=O	0	-4	1	-3	-8	-14	.
O=C(Cc1c(Cl)cccc1Cl)OCC(=O)N1CCc2ccccc2C1	42	28	30	1	17	24	.
CN(C)S(=O)(=O)c1ccc(C(=O)NCC(=O)Nc2ccc(F)c(F)c2)cc1	13	2	-2	7.0*	9	2	1
CC(=O)c1nn(-c2cccc(C)c2)cc1C(=O)c1cccc(Br)c1	.	0	-9	5.5*	-6	-4	1
Cc1ccc(S(=O)(=O)N(CC(=O)N2CCCC2)C2CCCCC2)cc1	-68	12	12	0	14	10	.
